The source made the active and inactive calls. How the source made its calls: active means hit-call score of the fitted dose curve at least 0.9, where 1 is the maximum; inactive means score below 0.9.

One experiment is described as follows: CCTE_Shafer_MEA_dev_per_burst_interspike_interval: CCTE's Neural Network Formation Assay for Burst Interspike Interval, Shafer Lab (AID 2284044).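 Further: mean spike spacing inside bursts as AUC over recordings on days 5 7 9 12.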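 On AC50: potency for a decrease of within-burst interspike interval below DMSO level.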 The gist of the method: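 Developmental network-formation MEA in primary rat cortical cultures with exposure spanning days 0–12. Within-burst ISI is averaged per well and integrated across recording days by area under the curve, with DMSO as negative control baseline.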
One may read the AC50 as the midpoint of the concentration-response curve, whichever way the signal moves. As for `C=CC(=O)OCC(F)(F)C(F)(F)C(F)(F)C(F)(F)COC(=O)C=C`, the AC50 was 4.18 µM (active).
For `O=C(O)C(F)(F)C(F)(F)C(F)(F)F`, the call was inactive.
The same measure, in the same setting: the same measure for `CC(C)(C)C(=O)CC(=O)C(F)(F)C(F)(F)C(F)(F)F`: “inactive”.
The same measure, in the same setting: the same measure for `FC(F)(F)C(F)(F)CNCC(F)(F)C(F)(F)F`: “inactive”; for `Cc1ccc(S(=O)(=O)OCC(F)(F)C(F)(F)C(F)(F)C(F)(F)C(F)(F)C(F)F)cc1`: “inactive”; for `O=S(=O)(OCC(F)F)C(F)(F)F`: “inactive”.
On the same count and under the same terms, the same measure for `OCC(F)(F)C(F)(F)C(F)(F)F`: “inactive”; for `CC(CCl)OP(=O)(OC(C)CCl)OC(C)CCl` (centres undefined): “inactive”; for `FC(F)(F)C(F)(F)C(F)(F)C(F)(F)C(F)(F)CCI`: “inactive”.
Regarding `O=C(O)C(F)(F)C(F)(F)C(F)(F)C(F)(F)C(F)(F)C(F)(F)C(F)(F)C(F)(F)Cl`, the compound was classed as inactive.
As for `O=C(O)C=C(C(F)(F)F)C(F)(F)F`, the compound was called inactive.
Same read-out and setting: the same measure for `O=S(=O)(OCCOC(F)(F)F)C(F)(F)F`: “inactive”; for `OCC(F)(F)C(F)(F)C(F)(F)C(F)F`: “inactive”; for `OC[C@@H](O)[C@@H](O)[C@H](O)[C@@H](O)CO`: “inactive”.
The same measure, in the same setting: the same measure for `OCC(F)(F)C(F)(F)C(F)(F)C(F)(F)C(F)(F)C(F)F`: “inactive”; for `N=C(N)C(F)(F)C(F)(F)C(F)(F)C(F)(F)C(F)(F)C(F)(F)C(F)(F)F`: “inactive”.
In the case of `O=C(O)C(F)(F)C(F)(F)C(F)(F)C(F)(F)C(F)(F)C(F)(F)C(F)(F)C(F)(F)C(F)(F)C(F)F`, the compound was called inactive.
Same read-out and setting: under `O=P(O)(O)OCCC(F)(F)C(F)(F)C(F)(F)C(F)(F)C(F)(F)C(F)(F)F` stands “inactive”; under `NC(=O)C(F)(F)C(F)(F)C(F)(F)C(F)(F)F`, “inactive”; under `O=C(O)C(F)(F)C(F)(F)C(F)F`, “inactive”.
On the same count and under the same terms, the same measure for `OCCCC(F)(F)C(F)(F)C(F)(F)F`: “inactive”.
On the same count and under the same terms, the same measure for `COC(=O)CCC(F)(F)C(F)(F)C(F)(F)C(F)(F)F`: “inactive”.
For the compound `FC(F)(F)C(F)(F)C(F)(F)C(F)(F)C(F)(F)C(F)(F)CC1CO1` (centres undefined), the call was inactive.

A short description of another experiment: CCTE_Shafer_MEA_dev_interburst_interval_mean: CCTE's Neural Network Formation Assay for Mean Interburst Interval, Shafer Lab (AID 2284046).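 Further: curve fitted for decrease in interburst interval relative to DMSO.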 The gist of the method: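 Developing rat cortical networks on 48-well MEAs receive compound from the day of plating. Burst intervals from each active electrode are averaged per well, and AUC over the recording days is fitted in the negative direction against DMSO.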
Turning to `C=CC(=O)OCC(F)(F)C(F)(F)C(F)(F)C(F)(F)COC(=O)C=C`, the concentration at half-maximal activity (AC50) was 4.2 µM (active).
On to `O=C(O)C(F)(F)C(F)(F)C(F)(F)F`, for which the compound was called inactive.
Still for that read-out and setting: under `CC(C)(C)C(=O)CC(=O)C(F)(F)C(F)(F)C(F)(F)F` stands “inactive”.
On the same count and under the same terms, the same measure for `FC(F)(F)C(F)(F)CNCC(F)(F)C(F)(F)F`: “inactive”.
On to `Cc1ccc(S(=O)(=O)OCC(F)(F)C(F)(F)C(F)(F)C(F)(F)C(F)(F)C(F)F)cc1`, for which the result was inactive.
The same measure, in the same setting: under `O=S(=O)(OCC(F)F)C(F)(F)F` stands “inactive”; under `OCC(F)(F)C(F)(F)C(F)(F)F`, “inactive”.
Same read-out and setting: under `CC(CCl)OP(=O)(OC(C)CCl)OC(C)CCl` (centres undefined) stands “inactive”; under `FC(F)(F)C(F)(F)C(F)(F)C(F)(F)C(F)(F)CCI`, “inactive”; under `O=C(O)C(F)(F)C(F)(F)C(F)(F)C(F)(F)C(F)(F)C(F)(F)C(F)(F)C(F)(F)Cl`, “inactive”.
Consider `O=C(O)C=C(C(F)(F)F)C(F)(F)F`, for which the compound was called inactive.
Still for that read-out and setting: under `O=S(=O)(OCCOC(F)(F)F)C(F)(F)F` stands “inactive”; under `OCC(F)(F)C(F)(F)C(F)(F)C(F)F`, “inactive”.
As to `OC[C@@H](O)[C@@H](O)[C@H](O)[C@@H](O)CO`, the outcome was inactive.
On the same count and under the same terms, the same measure for `OCC(F)(F)C(F)(F)C(F)(F)C(F)(F)C(F)(F)C(F)F`: “inactive”; for `N=C(N)C(F)(F)C(F)(F)C(F)(F)C(F)(F)C(F)(F)C(F)(F)C(F)(F)F`: “inactive”.
On the same count and under the same terms, the same measure for `O=C(O)C(F)(F)C(F)(F)C(F)(F)C(F)(F)C(F)(F)C(F)(F)C(F)(F)C(F)(F)C(F)(F)C(F)F`: “inactive”; for `O=P(O)(O)OCCC(F)(F)C(F)(F)C(F)(F)C(F)(F)C(F)(F)C(F)(F)F`: “inactive”.
On the same count and under the same terms, the same measure for `NC(=O)C(F)(F)C(F)(F)C(F)(F)C(F)(F)F`: “inactive”.
In the case of `O=C(O)C(F)(F)C(F)(F)C(F)F`, the compound was called inactive.
Take `OCCCC(F)(F)C(F)(F)C(F)(F)F`: the compound was called inactive.
For `COC(=O)CCC(F)(F)C(F)(F)C(F)(F)C(F)(F)F`, the compound was classed as inactive.
Same read-out and setting: under `FC(F)(F)C(F)(F)C(F)(F)C(F)(F)C(F)(F)C(F)(F)CC1CO1` (centres undefined) stands “inactive”.

A short description of the next experiment: CCTE_Shafer_MEA_dev_inter_network_spike_interval_mean: CCTE's Neural Network Formation Assay for Mean Inter-network Spike Interval, Shafer Lab (AID 2284047).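 On AC50: potency for a decrease in mean inter-network spike interval below DMSO.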 The method, boiled down:
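Rat cortical cultures, 1.5 x 10^5 cells/well on 48-well MEA plates; continuous exposure days 0–12, medium and compound refreshed DIV 5, 9. Mean time between consecutive network-spike peaks; AUC across DIV 5/7/9/12; DMSO baseline, negative fitting direction.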
In the case of `C=CC(=O)OCC(F)(F)C(F)(F)C(F)(F)C(F)(F)COC(=O)C=C`, the compound was classed as inactive.
For `O=C(O)C(F)(F)C(F)(F)C(F)(F)F`, the outcome was inactive.
On the same count and under the same terms, the same measure for `CC(C)(C)C(=O)CC(=O)C(F)(F)C(F)(F)C(F)(F)F`: “inactive”; for `FC(F)(F)C(F)(F)CNCC(F)(F)C(F)(F)F`: “inactive”.
On the same count and under the same terms, under `Cc1ccc(S(=O)(=O)OCC(F)(F)C(F)(F)C(F)(F)C(F)(F)C(F)(F)C(F)F)cc1` stands “inactive”; under `O=S(=O)(OCC(F)F)C(F)(F)F`, “inactive”; under `OCC(F)(F)C(F)(F)C(F)(F)F`, “inactive”.
As to `CC(CCl)OP(=O)(OC(C)CCl)OC(C)CCl` (centres undefined), the result was inactive.
The same measure, in the same setting: the same measure for `FC(F)(F)C(F)(F)C(F)(F)C(F)(F)C(F)(F)CCI`: “inactive”; for `O=C(O)C(F)(F)C(F)(F)C(F)(F)C(F)(F)C(F)(F)C(F)(F)C(F)(F)C(F)(F)Cl`: “inactive”.
With `O=C(O)C=C(C(F)(F)F)C(F)(F)F`, the AC50 was 15 µM (active).
`O=S(=O)(OCCOC(F)(F)F)C(F)(F)F`: the result was inactive.
Still for that read-out and setting: under `OCC(F)(F)C(F)(F)C(F)(F)C(F)F` stands “inactive”; under `OC[C@@H](O)[C@@H](O)[C@H](O)[C@@H](O)CO`, “inactive”; under `OCC(F)(F)C(F)(F)C(F)(F)C(F)(F)C(F)(F)C(F)F`, “inactive”.
The same measure, in the same setting: under `N=C(N)C(F)(F)C(F)(F)C(F)(F)C(F)(F)C(F)(F)C(F)(F)C(F)(F)F` stands “inactive”; under `O=C(O)C(F)(F)C(F)(F)C(F)(F)C(F)(F)C(F)(F)C(F)(F)C(F)(F)C(F)(F)C(F)(F)C(F)F`, “inactive”; under `O=P(O)(O)OCCC(F)(F)C(F)(F)C(F)(F)C(F)(F)C(F)(F)C(F)(F)F`, “inactive”.
The same measure, in the same setting: the same measure for `NC(=O)C(F)(F)C(F)(F)C(F)(F)C(F)(F)F`: “inactive”; for `O=C(O)C(F)(F)C(F)(F)C(F)F`: “inactive”; for `OCCCC(F)(F)C(F)(F)C(F)(F)F`: “inactive”.
As to `COC(=O)CCC(F)(F)C(F)(F)C(F)(F)C(F)(F)F`, the outcome was inactive.
Regarding `FC(F)(F)C(F)(F)C(F)(F)C(F)(F)C(F)(F)C(F)(F)CC1CO1` (centres undefined), the outcome was inactive.

Source of the values: PubChem BioAssay (EPA / NIEHS).
